Data taken from the supplement of paper PMC11732987, “Enantioselective OTUD7B fragment discovery through chemoproteomics screening and high-throughput optimisation” (Communications Chemistry, 2025).

How the values were obtained:
Assay in all cases: log2 ratio of Biotin-Ahx-Ub-VS probe labelling (fragment/DMSO); higher = less target engagement (more negative = stronger competition), active = hit call of the paper (q ≤ 0.05, log2 ratio ≤ -1)
Conditions in all cases: compound concentration: 200 uM; treatment time: 3 h
USP34 = USP34 (UniProt Q70CQ2)
Sequence of USP34 (Q70CQ2 whole entry, the tested form may be a part): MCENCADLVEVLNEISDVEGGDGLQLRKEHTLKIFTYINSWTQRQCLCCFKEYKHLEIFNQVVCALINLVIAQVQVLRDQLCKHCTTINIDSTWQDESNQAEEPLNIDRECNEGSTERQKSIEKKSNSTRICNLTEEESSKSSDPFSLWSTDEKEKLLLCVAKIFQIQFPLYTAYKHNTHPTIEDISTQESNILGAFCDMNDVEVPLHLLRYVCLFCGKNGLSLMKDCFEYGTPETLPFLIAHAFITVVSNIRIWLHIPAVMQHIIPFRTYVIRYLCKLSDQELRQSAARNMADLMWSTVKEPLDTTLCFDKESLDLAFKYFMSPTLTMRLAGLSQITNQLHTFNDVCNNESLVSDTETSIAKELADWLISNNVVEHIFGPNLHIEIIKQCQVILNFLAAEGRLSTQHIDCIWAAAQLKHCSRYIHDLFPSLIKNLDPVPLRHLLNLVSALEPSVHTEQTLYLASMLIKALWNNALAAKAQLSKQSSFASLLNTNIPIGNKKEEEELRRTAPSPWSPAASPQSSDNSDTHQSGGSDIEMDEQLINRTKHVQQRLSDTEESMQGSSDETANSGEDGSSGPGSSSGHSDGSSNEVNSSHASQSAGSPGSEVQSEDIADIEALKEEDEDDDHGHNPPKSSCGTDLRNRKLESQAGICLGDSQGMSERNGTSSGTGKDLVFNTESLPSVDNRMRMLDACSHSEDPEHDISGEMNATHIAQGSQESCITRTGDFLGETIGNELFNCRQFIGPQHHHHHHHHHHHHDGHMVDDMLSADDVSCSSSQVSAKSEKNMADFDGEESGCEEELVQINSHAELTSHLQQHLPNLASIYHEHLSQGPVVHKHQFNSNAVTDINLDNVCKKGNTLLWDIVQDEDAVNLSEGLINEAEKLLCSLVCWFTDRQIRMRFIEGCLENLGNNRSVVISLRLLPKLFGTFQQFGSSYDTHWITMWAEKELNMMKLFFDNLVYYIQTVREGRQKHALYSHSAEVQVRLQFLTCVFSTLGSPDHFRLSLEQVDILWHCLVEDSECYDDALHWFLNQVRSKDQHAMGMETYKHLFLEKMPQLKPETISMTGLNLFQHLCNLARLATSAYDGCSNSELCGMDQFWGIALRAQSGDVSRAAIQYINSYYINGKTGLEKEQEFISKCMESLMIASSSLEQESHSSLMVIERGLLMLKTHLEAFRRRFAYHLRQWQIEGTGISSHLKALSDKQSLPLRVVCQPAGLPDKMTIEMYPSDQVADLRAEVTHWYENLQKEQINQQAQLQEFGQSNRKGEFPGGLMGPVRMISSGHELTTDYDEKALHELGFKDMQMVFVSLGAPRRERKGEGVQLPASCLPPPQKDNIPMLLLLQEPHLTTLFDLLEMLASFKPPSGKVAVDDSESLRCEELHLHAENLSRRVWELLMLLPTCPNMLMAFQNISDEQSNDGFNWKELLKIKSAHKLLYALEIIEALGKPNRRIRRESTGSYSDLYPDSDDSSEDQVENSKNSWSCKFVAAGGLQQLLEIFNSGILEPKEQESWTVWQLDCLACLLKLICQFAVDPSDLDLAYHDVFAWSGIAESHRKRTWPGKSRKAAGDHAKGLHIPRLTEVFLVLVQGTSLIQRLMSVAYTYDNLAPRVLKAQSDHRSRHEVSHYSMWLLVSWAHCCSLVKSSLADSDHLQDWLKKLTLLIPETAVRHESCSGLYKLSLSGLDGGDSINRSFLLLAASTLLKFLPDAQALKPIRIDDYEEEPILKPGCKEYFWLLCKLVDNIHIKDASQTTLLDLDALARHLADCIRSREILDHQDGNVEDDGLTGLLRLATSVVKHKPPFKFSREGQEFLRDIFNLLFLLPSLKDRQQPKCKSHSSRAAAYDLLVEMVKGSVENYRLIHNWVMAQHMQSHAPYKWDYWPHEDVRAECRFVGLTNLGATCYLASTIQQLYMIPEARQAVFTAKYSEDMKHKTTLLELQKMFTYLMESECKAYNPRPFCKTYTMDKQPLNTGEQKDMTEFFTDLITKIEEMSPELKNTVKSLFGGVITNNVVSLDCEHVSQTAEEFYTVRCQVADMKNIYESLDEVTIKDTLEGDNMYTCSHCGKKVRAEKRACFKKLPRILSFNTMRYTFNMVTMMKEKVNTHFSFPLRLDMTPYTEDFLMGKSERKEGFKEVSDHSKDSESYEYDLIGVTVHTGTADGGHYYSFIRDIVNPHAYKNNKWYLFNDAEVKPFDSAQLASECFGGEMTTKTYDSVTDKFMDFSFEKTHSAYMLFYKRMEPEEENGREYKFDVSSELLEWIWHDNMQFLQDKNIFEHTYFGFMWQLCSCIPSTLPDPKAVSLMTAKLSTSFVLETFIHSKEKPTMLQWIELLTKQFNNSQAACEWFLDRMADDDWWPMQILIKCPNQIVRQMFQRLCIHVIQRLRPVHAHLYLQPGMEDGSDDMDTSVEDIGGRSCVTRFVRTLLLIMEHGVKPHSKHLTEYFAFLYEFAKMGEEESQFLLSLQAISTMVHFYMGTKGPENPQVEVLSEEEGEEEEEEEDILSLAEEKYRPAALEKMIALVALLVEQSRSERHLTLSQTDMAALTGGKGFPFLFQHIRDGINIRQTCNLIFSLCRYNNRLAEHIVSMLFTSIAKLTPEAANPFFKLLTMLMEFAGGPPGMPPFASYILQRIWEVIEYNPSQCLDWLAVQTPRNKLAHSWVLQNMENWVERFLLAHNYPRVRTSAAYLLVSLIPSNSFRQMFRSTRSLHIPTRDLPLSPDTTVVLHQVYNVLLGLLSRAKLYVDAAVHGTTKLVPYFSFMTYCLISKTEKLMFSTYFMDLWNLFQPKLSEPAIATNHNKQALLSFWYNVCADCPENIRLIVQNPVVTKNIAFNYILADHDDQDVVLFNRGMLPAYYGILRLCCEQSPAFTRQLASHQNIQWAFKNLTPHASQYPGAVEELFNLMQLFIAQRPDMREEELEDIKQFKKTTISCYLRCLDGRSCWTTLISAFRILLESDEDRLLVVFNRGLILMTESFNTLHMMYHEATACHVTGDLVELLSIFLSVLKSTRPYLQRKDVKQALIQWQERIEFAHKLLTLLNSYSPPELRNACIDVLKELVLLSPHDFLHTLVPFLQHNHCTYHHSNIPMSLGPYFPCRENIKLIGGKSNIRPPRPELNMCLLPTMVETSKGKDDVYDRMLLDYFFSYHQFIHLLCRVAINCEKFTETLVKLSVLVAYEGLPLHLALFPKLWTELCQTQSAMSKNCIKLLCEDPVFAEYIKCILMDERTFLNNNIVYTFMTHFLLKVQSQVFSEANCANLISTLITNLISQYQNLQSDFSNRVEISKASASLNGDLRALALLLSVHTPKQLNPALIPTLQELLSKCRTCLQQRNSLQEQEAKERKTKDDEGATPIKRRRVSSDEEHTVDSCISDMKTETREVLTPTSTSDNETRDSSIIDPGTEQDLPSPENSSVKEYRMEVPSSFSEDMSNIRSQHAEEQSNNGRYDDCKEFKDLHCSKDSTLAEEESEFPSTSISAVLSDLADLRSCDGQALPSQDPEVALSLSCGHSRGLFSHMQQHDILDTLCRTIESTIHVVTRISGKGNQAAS
Summary of the method: (§1)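 Average log2 ratios of fragment over vehicle were obtained by unpaired t-test from global-median-normalised Spectronaut label-free quantities. Proteins with ≥2 unique peptides were included. HEK293T lysate (495 µg per sample) was treated in triplicate with fragment at 200 µM or vehicle for 3 h, then with Biotin-Ahx-Ub-VS at 0.5 µM final for 1 h, and labelled DUBs were NeutrAvidin-enriched and run by diaPASEF LC-MS/MS.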

USP36 = biological target: T1, USP36 (UniProt Q9P275)
T1 sequence (whole entry): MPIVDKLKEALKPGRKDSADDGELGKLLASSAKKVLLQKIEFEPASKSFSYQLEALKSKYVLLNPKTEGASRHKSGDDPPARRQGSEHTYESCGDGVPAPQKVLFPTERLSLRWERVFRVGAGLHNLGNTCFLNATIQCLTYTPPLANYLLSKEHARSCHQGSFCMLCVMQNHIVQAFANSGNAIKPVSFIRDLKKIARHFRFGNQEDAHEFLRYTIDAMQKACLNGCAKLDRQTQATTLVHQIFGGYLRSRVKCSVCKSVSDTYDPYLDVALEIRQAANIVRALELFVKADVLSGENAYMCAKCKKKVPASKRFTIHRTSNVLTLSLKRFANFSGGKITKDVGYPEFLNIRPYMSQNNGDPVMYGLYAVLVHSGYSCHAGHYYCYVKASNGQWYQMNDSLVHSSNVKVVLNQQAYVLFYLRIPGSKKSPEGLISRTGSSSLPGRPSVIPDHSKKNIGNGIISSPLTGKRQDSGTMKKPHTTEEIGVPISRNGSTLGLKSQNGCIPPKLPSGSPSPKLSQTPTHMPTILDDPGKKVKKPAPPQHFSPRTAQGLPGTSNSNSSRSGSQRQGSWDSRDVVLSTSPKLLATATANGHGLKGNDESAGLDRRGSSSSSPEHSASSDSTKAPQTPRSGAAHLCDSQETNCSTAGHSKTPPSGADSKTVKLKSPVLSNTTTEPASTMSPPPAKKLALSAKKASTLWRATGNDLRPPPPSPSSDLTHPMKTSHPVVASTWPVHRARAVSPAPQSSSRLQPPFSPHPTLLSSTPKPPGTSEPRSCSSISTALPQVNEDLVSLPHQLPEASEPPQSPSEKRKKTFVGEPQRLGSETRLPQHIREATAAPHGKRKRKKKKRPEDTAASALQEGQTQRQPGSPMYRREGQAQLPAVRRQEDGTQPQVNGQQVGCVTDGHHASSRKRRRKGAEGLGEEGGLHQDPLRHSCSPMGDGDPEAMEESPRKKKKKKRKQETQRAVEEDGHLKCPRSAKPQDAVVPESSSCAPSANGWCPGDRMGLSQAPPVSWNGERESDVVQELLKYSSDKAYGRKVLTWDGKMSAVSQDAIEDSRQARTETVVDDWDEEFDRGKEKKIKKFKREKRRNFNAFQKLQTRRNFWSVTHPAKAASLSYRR
Summary of the method: as §1

USP38 = biological target: T2, USP38 (UniProt Q8NB14)
T2 sequence (whole entry): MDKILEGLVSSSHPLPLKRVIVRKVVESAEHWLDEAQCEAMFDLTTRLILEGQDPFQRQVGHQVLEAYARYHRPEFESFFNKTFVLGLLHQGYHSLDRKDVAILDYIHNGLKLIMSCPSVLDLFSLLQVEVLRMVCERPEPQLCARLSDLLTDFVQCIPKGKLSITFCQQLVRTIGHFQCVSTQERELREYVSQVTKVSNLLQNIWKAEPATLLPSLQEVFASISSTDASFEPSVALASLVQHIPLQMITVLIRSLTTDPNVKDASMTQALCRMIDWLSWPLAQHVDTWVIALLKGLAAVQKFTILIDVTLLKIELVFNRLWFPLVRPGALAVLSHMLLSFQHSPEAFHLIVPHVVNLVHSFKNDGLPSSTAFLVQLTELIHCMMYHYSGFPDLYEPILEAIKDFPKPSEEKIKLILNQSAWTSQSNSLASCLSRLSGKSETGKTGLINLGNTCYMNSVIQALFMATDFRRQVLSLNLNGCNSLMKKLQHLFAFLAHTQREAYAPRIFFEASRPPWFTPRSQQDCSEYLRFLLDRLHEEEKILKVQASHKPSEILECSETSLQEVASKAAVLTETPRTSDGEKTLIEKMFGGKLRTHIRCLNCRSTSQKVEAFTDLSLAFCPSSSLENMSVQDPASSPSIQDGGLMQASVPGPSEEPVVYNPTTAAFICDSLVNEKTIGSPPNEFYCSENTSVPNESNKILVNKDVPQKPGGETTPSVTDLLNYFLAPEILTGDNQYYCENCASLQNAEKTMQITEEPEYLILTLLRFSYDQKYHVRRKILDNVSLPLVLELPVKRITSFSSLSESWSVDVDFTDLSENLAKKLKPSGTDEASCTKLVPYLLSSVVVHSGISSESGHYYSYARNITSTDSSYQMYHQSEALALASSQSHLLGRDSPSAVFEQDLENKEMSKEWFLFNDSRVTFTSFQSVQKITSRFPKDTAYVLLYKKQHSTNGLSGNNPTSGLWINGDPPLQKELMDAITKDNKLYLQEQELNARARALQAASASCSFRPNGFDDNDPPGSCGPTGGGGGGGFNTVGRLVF
Summary of the method: as §1

USP39 = biological target: T3, USP39 (UniProt Q53GS9)
T3 sequence (whole entry): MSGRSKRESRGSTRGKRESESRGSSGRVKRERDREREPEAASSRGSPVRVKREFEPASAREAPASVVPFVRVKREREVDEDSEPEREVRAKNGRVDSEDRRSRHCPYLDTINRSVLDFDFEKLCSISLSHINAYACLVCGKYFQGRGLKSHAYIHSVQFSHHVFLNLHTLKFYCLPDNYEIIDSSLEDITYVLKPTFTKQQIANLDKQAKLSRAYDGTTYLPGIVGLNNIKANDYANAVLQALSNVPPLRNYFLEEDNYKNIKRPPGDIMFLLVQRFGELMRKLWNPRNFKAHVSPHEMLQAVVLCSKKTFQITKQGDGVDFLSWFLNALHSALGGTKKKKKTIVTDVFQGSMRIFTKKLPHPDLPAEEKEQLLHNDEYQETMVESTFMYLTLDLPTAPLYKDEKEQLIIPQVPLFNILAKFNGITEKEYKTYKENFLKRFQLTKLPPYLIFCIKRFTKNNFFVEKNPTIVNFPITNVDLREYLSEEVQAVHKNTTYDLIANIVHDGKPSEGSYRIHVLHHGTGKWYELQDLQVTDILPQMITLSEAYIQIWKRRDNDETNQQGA
Summary of the method: as §1

USP4 = biological target: T4, USP4 (UniProt Q13107)
T4 sequence (whole entry): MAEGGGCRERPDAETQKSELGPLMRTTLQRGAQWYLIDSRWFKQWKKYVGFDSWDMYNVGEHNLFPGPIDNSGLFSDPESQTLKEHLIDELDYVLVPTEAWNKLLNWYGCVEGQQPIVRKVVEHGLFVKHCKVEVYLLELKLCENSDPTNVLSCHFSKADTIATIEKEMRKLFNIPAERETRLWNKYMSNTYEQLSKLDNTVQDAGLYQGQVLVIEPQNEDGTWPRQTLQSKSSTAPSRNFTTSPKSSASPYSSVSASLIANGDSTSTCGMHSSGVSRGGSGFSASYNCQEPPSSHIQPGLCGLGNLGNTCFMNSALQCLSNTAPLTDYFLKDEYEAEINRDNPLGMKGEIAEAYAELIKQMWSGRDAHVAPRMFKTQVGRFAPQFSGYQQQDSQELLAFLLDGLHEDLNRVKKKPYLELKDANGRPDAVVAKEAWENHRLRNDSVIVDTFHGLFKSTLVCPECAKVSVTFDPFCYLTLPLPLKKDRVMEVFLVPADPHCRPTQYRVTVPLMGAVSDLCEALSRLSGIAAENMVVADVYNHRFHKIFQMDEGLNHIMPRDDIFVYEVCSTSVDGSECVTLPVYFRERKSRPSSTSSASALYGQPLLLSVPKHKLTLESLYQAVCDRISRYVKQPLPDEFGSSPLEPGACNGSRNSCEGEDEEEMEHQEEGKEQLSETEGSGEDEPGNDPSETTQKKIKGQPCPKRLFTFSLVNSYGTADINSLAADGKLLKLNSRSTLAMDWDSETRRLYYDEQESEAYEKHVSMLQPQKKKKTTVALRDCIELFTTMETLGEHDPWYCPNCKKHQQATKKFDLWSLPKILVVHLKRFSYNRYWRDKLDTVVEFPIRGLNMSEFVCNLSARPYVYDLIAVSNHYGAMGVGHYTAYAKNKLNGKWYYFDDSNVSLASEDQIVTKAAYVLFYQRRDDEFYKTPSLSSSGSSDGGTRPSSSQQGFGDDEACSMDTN
Summary of the method: as §1

Measured: log2 ratio of Biotin-Ahx-Ub-VS probe labelling

O=C(O)C1Cc2ccccc2CN1C(=O)CCl (stereo not given)
inactive: USP34 -0.101 | USP36 -0.224 | USP38 -0.252 | USP39 -0.281 | USP4 -0.207
